Values joined by “and” are separate entries in the source; they are usually repeats but may differ in a detail not shown here. Equal entries are not always repeated. Records with an inconclusive call do not appear. The source holds several records for some structures; these can differ, active in one and inactive in another. Values without a mark were called inactive. Active and inactive are the calls of the source. Calls come from the whole dose curve; as a rule, active = well fitted inhibition curve with a large enough effect; inconclusive = small, poorly fitted or top-dose-only effect; inactive = flat fitted curve, though single readings scatter.
Each compound was assayed on CRL-7250 (assay: Cytotoxic Profiling of Annotated Libraries Using Quantitative High-Throughput Screening (AID 1296008; note: nearly all actives have a fitted effect of over 60% in size)). Settings: Five cell lines viability, CellTiter-Glo ATP luminescence, 48-72 h; max response: stronger effect = lower value.
How it was run: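 Compounds were pin-transferred onto cells and incubated 48 or 72 hr at 37 degree Celsius, 95% humidity. CellTiter-Glo was added, plates sat 10 min at room temperature, then ATP-coupled luminescence was imaged as the viability read-out.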
In the case of `Nc1nccc(Oc2ccc(NC(=O)c3c[nH]cc(-c4ccc(F)cc4)c3=O)cc2F)c1Cl`, the Potency is reported as 18.7 µM (active).
`CCCn1c(=O)c2[nH]c(-c3cnn(Cc4cccc(C(F)(F)F)c4)c3)nc2n(CC)c1=O` gave a max response of -9.35%.
For `CNC(=O)CN1CCC(Oc2cc3c(Nc4cccc(Cl)c4F)ncnc3cc2OC)CC1`, the max response was -5.68% and -4.5%.
In the case of `CC[C@@]1(O)C(=O)OCc2c1cc1n(c2=O)Cc2cc3cc(O)ccc3nc2-1`, the Potency is reported as 1.3 µM (active) and 1.48 µM (active).
With `NC1(Cc2ccc(Cl)cc2)CCN(c2ncnc3[nH]ccc23)CC1` the Potency was 13.2 µM (active).
For `CS(=O)(=O)N1CCN(Cc2cc3nc(-c4cccc5[nH]ncc45)nc(N4CCOCC4)c3s2)CC1`, the Potency was 1.05 µM (active) and 1.64 µM (active).
`COc1cc(C(=O)N2CCC(N3CCN(C)CC3)CC2)ccc1Nc1ncc2c(n1)N(C)c1ccccc1C(=O)N2C` was tested, and the Potency was 3.66 µM (active).
For `Cc1cc(C(=O)N2CCN(c3cccc(Cl)c3)CC2)n(-c2ccccc2)n1`, the Potency was 4.69 µM (active) and 5.8 µM (active).
`Nc1nc(Nc2ccc(S(N)(=O)=O)cc2)nn1C(=O)c1c(F)cccc1F` was tested, and the Potency was 18.7 µM (active).
In the case of `CC(C)c1nn(-c2c(Cl)cccc2Cl)c2nc(Cc3ccc(OCCO)cc3)[nH]c(=O)c12`, the Potency is reported as 0.0291 µM (active).
`O=C(O)c1ccc2c(c1)nc(Nc1cccc(Cl)c1)c1ccncc12` was tested, and the Potency was 14.6 µM (active).
With `CS(=O)(=O)c1ccc(-c2cnc(N)c(C(=O)Nc3ccccc3)n2)cc1` the max response was -11% and the outcome was “inactive”.
With `Nc1ccccc1NC(=O)c1ccc(CNc2nccc(-c3cccnc3)n2)cc1` the Potency was 4.18 µM (active) and 5.17 µM (active).
`Nc1ccc(C(=O)c2cc3c(ccc4ccccc43)[nH]2)cc1` gave a max response of -31%.
In the case of `NC(=O)Nc1cc(-c2cccc(F)c2)sc1C(=O)N[C@H]1CCCNC1`, the Potency is reported as 4.69 µM (active) and 2.06 µM (active).
`COc1ccc(F)c(F)c1C(=O)c1cnc(NC2CCN(S(C)(=O)=O)CC2)nc1N` was tested, and the Potency was 2.35 µM (active) and 3.66 µM (active).
For `Cn1c2ccccc2c2c3c(c4c5ccccc5n(CCC#N)c4c21)CNC3=O`, the Potency was 14.6 µM (active).
For `COc1cc2nccc(Oc3ccc(NC(=O)C4(C(=O)Nc5ccc(F)cc5)CC4)cc3)c2cc1OC`, the Potency was 1.48 µM (active) and 13 µM (active).
`C=CC(=O)Nc1cccc(Oc2nc(Nc3ccc(N4CCN(C)CC4)cc3OC)ncc2Cl)c1` gave a max response of -21.1%.
In the case of `CCCCCCCCCC(=O)N[C@@H](Cc1c[nH]c2ccccc12)C(=O)N[C@H](CC(N)=O)C(=O)N[C@@H](CC(=O)O)C(=O)N[C@@H]1C(=O)NCC(=O)N[C@@H](CCCN)C(=O)N[C@@H](CC(=O)O)C(=O)N[C@H](C)C(=O)N[C@@H](CC(=O)O)C(=O)NCC(=O)N[C@H](CO)C(=O)N[C@@H]([C@@H](C)CC(=O)O)C(=O)N[C@@H](CC(=O)c2ccccc2N)C(=O)O[C@@H]1C`, the outcome is reported as “inactive”.
`CC[C@@H]1C(=O)N(C)c2cnc(Nc3ccc(C(=O)NC4CCC(N5CCN(CC6CC6)CC5)CC4)cc3OC)nc2N1C(C)C` (stereo partly specified) was tested, and the Potency was 332 nM (active) and 14.6 µM (active).
With `CC(=O)OCC(=O)[C@@]1(O)[C@H](C)C[C@H]2[C@@H]3C=C(C)C4=Cc5c(cnn5-c5ccccc5)C[C@]4(C)[C@@H]3[C@@H](O)C[C@@]21C` the Potency was 20.9 µM (active).
With `CC[C@H](CO)Nc1nc(NCc2ccccc2)c2ncn(C(C)C)c2n1` the Potency was 26.4 µM (active).
With `O=C(O)Cn1nnc(-c2cc(N3CCC(Oc4cc(F)ccc4Br)CC3)no2)n1` the max response was 1.84% and -2.26%.
`COc1cc2c(NC3CCN(C(C)C)CC3)nc(C3CCCCC3)nc2cc1OCCCN1CCCC1` was tested, and the Potency was 8.33 µM (active) and 4.11 µM (active).
`Nc1nc(NCCNc2ncc(-n3ccnc3)c(-c3ccc(Cl)cc3Cl)n2)ccc1[N+](=O)[O-]` was tested, and the Potency was 5.8 µM (active) and the max response was -3.28%.
Work on `C=C1C(=CC=C2CCCC3(C)[C@@H]([C@H](C)C=CC=CC(O)(CC)CC)CC[C@@H]23)C[C@@H](O)C[C@@H]1O` (stereo partly specified) yielded a max response of 4.9%.
In the case of `CN1CCN(c2cc(C(=O)Nc3ccc4c(c3)-c3c(c(C(N)=O)nn3-c3ccc(F)cc3)CC4)c(Cl)cn2)CC1`, the max response is reported as -32.2%.
In the case of `CC(=O)Nc1nc(C)c(-c2ccc(Cl)c(S(=O)(=O)NCCO)c2)s1`, the Potency is reported as 1.66 µM (active) and 13 µM (active).
For `CC(C)(O)c1cc2nc(-c3cnc(N)nc3)nc(N3CCOCC3)c2s1`, the Potency was 148 nM (active) and 731 nM (active).
For `CN[C@H]1CCc2cc(OC)c(OC)c(OC)c2-c2ccc(OC)c(=O)cc21`, the Potency was 0.0148 µM (active).
In the case of `Nc1ncnc2c1c(-c1cnc3[nH]ccc3c1)nn2C1CCCC1`, the Potency is reported as 118 nM (active) and 920 nM (active).
`CNC(=O)c1cc(Oc2ccc(NC(=O)Nc3cc(C(C)(C)C)nn3-c3ccc4ncccc4c3)c(F)c2)ccn1` was tested, and the Potency was 13.2 µM (active) and 18.4 µM (active).
With `O=C(C=Cc1c(C(=O)O)[nH]c2cc(Cl)cc(Cl)c12)Nc1ccccc1` the outcome was “inactive”.
% is set by controls: 0 for no effect and ±100 for the full control effect; potency is the fitted concentration of half-maximal effect.
